High-throughput results as filed in PubChem BioAssay.
MITF TRPM1 HTS – activators of MITF-driven TRPM1 promoter activity in SK-MEL-5 cells | SK-MEL-5 TRPM1-promoter luciferase, 24 h; % of positive control, neutral wells = 0 | activation, % at 12.5 µM | 300,000 tested, 0.75% active | AID 588334;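 active = mean activation of at least 80% with every replicate also reaching 80%; inconclusive = mean reaches 80% but some replicate falls short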
esBAF inh – blocks esBAF chromatin remodeling in mouse ES cells | Bmi1-luciferase knock-in reporter, 24 h; 100% = twice the neutral-well signal | reporter increase, % at 12.5 µM | 350,000 tested, 2% active | AID 602393; in the data active = activation above about 40%; inconclusive = no clear call, values can overlap the other calls;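 note: a rise in the Bmi1 reporter signal indicates esBAF inhibition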
LMP1 NFkB inh – Epstein-Barr LMP1 NF-kappaB reporter inhibition. LMP1-induced NF-kappaB luciferase reporter cells, luminescence. inhibition, % at 12.5 µM. 350,000 tested, 0.69% active; in the data active = inhibition above about 41%; inconclusive = no clear call, values can overlap the other calls
TRPM1 prom inh – MITF TRPM1 promoter inhibition in SK-MEL-5 cells; SK-MEL-5 TRPM1 promoter luciferase, 24 h; inhibition, % at 12.5 µM; 330,000 tested, 0.83% active; AID 488899;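 active = mean inhibition across replicates of 60% or more, whatever share of single replicates reaches that level; inconclusive = some that reach 60%, reason not given; inactive = mean inhibition across replicates below 60%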
Wnt bcat act – activates Wnt/beta-catenin signaling in a reporter cell assay | activator, plate reader | activation, % at 9.35 µM | 300,000 tested, 1.2% active; in the data active = activation above about 30%, passing the limit was not always enough; inconclusive = no clear call, values can overlap the other calls
Statin myotox sup – suppressors of simvastatin-induced myotoxicity in C2C12 myotubes | ATP luminescence, 48 h; scaled: DMSO 0, geranylgeraniol control 100 | rescue of ATP level, % at 7.49 µM | 330,000 tested, 0.78% active;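 active = mean ATP rescue above about 67%, or every replicate alone reaching that limit, limit read from the data, passing the limit was not always enough; inconclusive = no clear call, values can overlap the other calls; inactive = mean under the limit and some replicate under it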;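 note: myotubes were challenged with 10 µM simvastatin during compound exposure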
Of the large screens only hits and unclear results are named; the others gave an inactive call. In the library only some 4% were active in any assay of this set; here they are far more common.

Cc1cc(C)c(N=C2CCCN2Cc2ccccc2)c(C#N)c1	Statin myotox sup 84.4 (no result: Wnt bcat act)
c1ccc(-c2nc(-c3ccco3)n3ccccc23)cc1	none (no result: Wnt bcat act)
CCCC#Cc1cnc2c(c1)C(=O)N([C@@H](C)CO)C[C@H](C)[C@@H](CN(C)C(=O)c1cnccn1)O2	none (no result: MITF TRPM1 HTS, LMP1 NFkB inh, TRPM1 prom inh, Wnt bcat act)
CCc1ccccc1N(CC(=O)NCc1ccco1)C(=O)c1snc(C(N)=O)c1N	LMP1 NFkB inh 54.7 (no result: Wnt bcat act)
CCOc1cc(NC(=O)c2ccccn2)c(OCC)cc1NC(=O)c1ccccc1	none
CCCC(=O)Nc1cc(=O)[nH]c2ncnn12	none (no result: Wnt bcat act)
C[C@@H]1CCCCO[C@H](CN(C)C(=O)CCCN(C)C)[C@H](C)CN([C@H](C)CO)C(=O)c2cc(N(C)C)ccc2O1	none (no result: MITF TRPM1 HTS, LMP1 NFkB inh, TRPM1 prom inh, Wnt bcat act)
O=C(COc1ccc(C(=O)c2ccccc2)cc1)NC1CCCCC1	none (no result: esBAF inh, Statin myotox sup)
COc1ccc(-c2csc(C(O)c3ccc(F)c(OC)c3)n2)cn1 (stereo not drawn)	none (no result: MITF TRPM1 HTS, LMP1 NFkB inh, TRPM1 prom inh)
CCOc1ccccc1Oc1coc2cc(OCC(=O)O)ccc2c1=O	none
C[C@@H]1CN([C@@H](C)CO)C(=O)c2cc(-c3ccc(F)cc3)cnc2O[C@@H]1CN(C)C(=O)Cc1ccccc1	none (no result: MITF TRPM1 HTS, LMP1 NFkB inh, TRPM1 prom inh, Wnt bcat act)
CCN(CC)S(=O)(=O)c1ccc(NC(=O)Nc2cccc(C(F)(F)F)c2)cc1	TRPM1 prom inh 60 (no result: MITF TRPM1 HTS, Wnt bcat act)
O=[N+]([O-])c1cccn2cc(-c3ccc(Br)cc3)nc12	esBAF inh 57.7
CCOc1ccc(OCCSc2nnnn2-c2ccccc2)cc1	none
O=C(COC(=O)c1ccc(S(=O)(=O)Nc2ccccc2)cc1)NC1CCCC1	none
Cc1ccc(C(=O)OCC(=O)c2ccccc2)cc1	Wnt bcat act 36.2
Nc1nc(N)c2sc3nc4c(cc3c2n1)CCC4	esBAF inh 48 (no result: Wnt bcat act)
CCCC[C@H](CN[C@@H](CNC)[C@H](C)CC)NCCC12CCC(CC1)C2	TRPM1 prom inh 93.5
CN(C)c1ccc(-c2nc3ccccc3n2C)cc1	LMP1 NFkB inh 50 (no result: Wnt bcat act)
N#C/C(=C\c1ccc(OCc2cccc(C(=O)O)c2)cc1)C(=O)NCc1ccco1	Wnt bcat act 38.8 (no result: esBAF inh, Statin myotox sup)
CCOc1ccc(NC(=S)NC(=O)c2ccco2)cc1	MITF TRPM1 HTS 89.3, esBAF inh inconclusive
CCOC(=O)c1ccc2nc(NC(=O)c3ccco3)sc2c1	Wnt bcat act 74
Cc1noc(C)c1NC(=O)N(C)C[C@@H]1Oc2c(NS(=O)(=O)c3ccccc3)cccc2C(=O)N([C@@H](C)CO)C[C@@H]1C	none (no result: MITF TRPM1 HTS, LMP1 NFkB inh, TRPM1 prom inh, Wnt bcat act)
COc1ccc(-c2csc3ncnc(Sc4nnnn4C)c23)cc1	LMP1 NFkB inh 87
CCc1cc(C(=O)Nc2ccc(C)cc2Br)cs1	Wnt bcat act 70 (no result: MITF TRPM1 HTS, esBAF inh, Statin myotox sup)
Cc1ccc(NC(=S)c2ccc(N(C)C)cc2)cc1	Wnt bcat act 46
Cc1ccc(N/N=C(\C#N)C(=O)c2ccsc2)cc1	none (no result: esBAF inh, Statin myotox sup)
NC(=O)[C@@H]1CCCN1C(=O)[C@@H](Cc1ccccc1)NC(=O)[C@H]1O[C@@H](n2ccc(=O)[nH]c2=O)[C@H](O)[C@@H]1O	none (no result: MITF TRPM1 HTS, esBAF inh, LMP1 NFkB inh, TRPM1 prom inh, Statin myotox sup)
C[C@@H]1CCCCO[C@@H](CN(C)C(=O)Nc2cccc3ccccc23)[C@H](C)CN([C@H](C)CO)C(=O)c2cc(NC(=O)c3ccncc3)ccc2O1	Statin myotox sup 135 (no result: MITF TRPM1 HTS, LMP1 NFkB inh, TRPM1 prom inh, Wnt bcat act)
CCCOn1nnnc1-c1ccccc1	Statin myotox sup 119.5
Cn1c(SCC(N)=O)nnc1C1CCN(S(=O)(=O)c2ccccc2C(F)(F)F)CC1	none
COc1ccc(Cc2c(-c3ccc(F)cc3)nc3ccc(Br)cn23)c(C)c1	esBAF inh 57 (no result: MITF TRPM1 HTS, LMP1 NFkB inh, TRPM1 prom inh)
O=C(NC1CCCCC1)c1cc(-c2ccccc2Cl)on1	MITF TRPM1 HTS 110, esBAF inh 57
CCOC(=O)c1c(C)nc(-c2ccccc2)nc1N	esBAF inh 49.6 (no result: MITF TRPM1 HTS, Wnt bcat act)
CC(=O)c1cc(F)c(N2CCOCC2)cc1C	none (no result: esBAF inh, Statin myotox sup)
NNc1nc(-c2ccccc2Cl)nc2ccccc12	none
Cc1cc(/C=N/Nc2ncnc(N)c2[N+](=O)[O-])c(C)n1-c1ccccc1	LMP1 NFkB inh 78, TRPM1 prom inh 81
COc1cccc(C2=NC(C)(C)NC(c3ccccc3O)C2)c1 (stereo not drawn)	none (no result: esBAF inh, Wnt bcat act, Statin myotox sup)
C[C@@H]1CN([C@@H](C)CO)C(=O)c2cc(NC(=O)Cc3ccccc3)ccc2O[C@@H](C)CCCCO[C@@H]1CN(C)S(=O)(=O)c1ccc(F)cc1	Statin myotox sup 101.0 (no result: MITF TRPM1 HTS, LMP1 NFkB inh, TRPM1 prom inh, Wnt bcat act)
CCCOc1ccc(/C=c2\sc3nc(-c4ccco4)nn3c2=O)cc1OCC	Statin myotox sup 98 (no result: Wnt bcat act)
O=C(CNc1cccc2ccccc12)N/N=C/c1ccc([N+](=O)[O-])o1	TRPM1 prom inh 75 (no result: esBAF inh, Statin myotox sup)
Cc1ccc(NC(=O)CCCNC(=O)c2ccc(Cl)cc2)nc1	esBAF inh 51.8
COc1cccc(/C=C(\C(=O)O)c2ccccc2)c1	none
C/C(=N\NC(=O)c1ccccc1OCc1ccc(F)cc1)c1ccccn1	TRPM1 prom inh 70
COc1ccccc1NC(=S)NCC1CCCO1 (stereo not drawn)	none (no result: esBAF inh, Statin myotox sup)
Cc1cccnc1NC(=O)CCCNC(=O)c1ccc(Cl)cc1	none
O=C(Nc1ccon1)c1ccc(Br)s1	none
O=C1/C(=N\S(=O)(=O)c2cccs2)C([n+]2ccc(CCCc3ccccc3)cc2)=C([O-])c2ccccc21	none (no result: MITF TRPM1 HTS, esBAF inh, LMP1 NFkB inh, TRPM1 prom inh, Statin myotox sup)
COc1ccccc1C(=O)Nc1nc2ccccc2s1	LMP1 NFkB inh 85, TRPM1 prom inh 81 (no result: MITF TRPM1 HTS)
O=C(NC1=NCCS1)c1ccc(Cl)cc1	esBAF inh 43.8 (no result: MITF TRPM1 HTS)
CSc1nsc(SCC(=O)N2CCCc3ccccc32)n1	Statin myotox sup 92.0 (no result: Wnt bcat act)
Cc1ccc(C(=O)OC(C)C(=O)NC2CCCCC2C)s1 (stereo not drawn)	none
COc1ccc(Nc2nc3ccccc3n2C)cc1	Wnt bcat act 41
CCCC[n+]1ccn(C2=C([O-])c3ccccc3C(=O)/C2=N\S(=O)(=O)c2ccccc2)c1	TRPM1 prom inh 96
Cn1c(NC(=S)Nc2ccccc2)nc2ccccc21	Wnt bcat act 41 (no result: esBAF inh, Statin myotox sup)
CCOC(=O)COc1ccc2ccccc2c1/C=C/[N+](=O)[O-]	TRPM1 prom inh 83 (no result: esBAF inh, Statin myotox sup)
O=C(Nc1ccccc1)Nc1ccc2ncoc2c1	none (no result: esBAF inh, Statin myotox sup)
CCC(C)c1ccc(Nc2ncccc2C#N)cc1 (stereo not drawn)	esBAF inh 80.8 (no result: Wnt bcat act)
O=C(Nc1ccc(Cl)cc1)c1cccs1	esBAF inh 52
C=CCN=C(NC#N)SCc1ccccc1	none (no result: Wnt bcat act)
Cc1nccn1C(c1ccccc1)c1ccccc1	Wnt bcat act 35
CCCCCc1ccc(OCCCC[n+]2cccc(C)c2)c(CCCCC)c1	TRPM1 prom inh 79
COc1ccc(CN(C(=O)/C=C/C(=O)c2ccc(OC)cc2O)C(C(=O)NC2CCCCC2)c2ccncc2)cc1 (stereo not drawn)	none (no result: esBAF inh, Statin myotox sup)
Cc1ccc(CNCc2ccccc2Cl)cc1	none (no result: Wnt bcat act)
CC(=O)Cn1nnc2sc(-c3ccccc3)cc2c1=O	MITF TRPM1 HTS 89 (no result: esBAF inh, Statin myotox sup)
Cc1ccccc1-c1nc2sc3c(c2c(=O)o1)CCC3	none (no result: Statin myotox sup)
Nc1ccccc1SC1CC(=O)N(c2ccccc2Cl)C1=O (stereo not drawn)	LMP1 NFkB inh 47
O=c1c(Cc2c(F)cccc2Cl)c(O)ccn1CC1CCCO1 (stereo not drawn)	none (no result: esBAF inh, Statin myotox sup)
Fc1ccc(-n2nnc(-c3ccccc3)n2)cc1	none
CC(=O)Nc1ccc2nc(-c3ccco3)[nH]c2c1	none (no result: esBAF inh, Statin myotox sup)
